A selection: hits, their analogues and other compounds. The true share with any hit is near 2.7%.
NadD block – blocks S. aureus nicotinate mononucleotide adenylyltransferase. inhibition, % at 20 µM. 0.78% of 360,000 active. purified NadD enzyme, colorimetric absorbance read-out. AID 602399; in the data active = inhibition above about 26%
H9c2 TAG inh – reduces triacylglycerol accumulation in H9c2 cells | Nile Red lipid (TAG) fluorescence; cells loaded with 200 µM oleic acid | inhibition, % at 12.5 µM | 0.66% of 230,000 active | AID 651582;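 active = pattern-corrected inhibition of lipid staining of at least 50% with the nuclear-stain viability signal not falling by more than 50%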;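 also: 0% = DMSO wells and 100% = triacsin C control wells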
aDG glyco up – alpha-DG glycosylation activation. Pro5-aDG cells, alpha-DG glycosylation AlphaScreen (IIH6); 0% Pro5, 100% B10-LARGE cell signal. activation, % at 10 µM. 0.22% of 360,000 active. AID 624168;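 active = activation of at least 8% versus controls, or a plate z-score of at least 8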;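 also: Pro5 are CHO cells carrying HIG-tagged alpha-DG that lacks glycosylation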
MPTP block – permeability transition pore inhibition; inhibition, % at 10 µM; AID 602449; isolated mouse mitochondria, Ca2+ swelling absorbance, 30 min; 1.4% of 360,000 active;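 active = inhibition of 50% or more, scaled per plate between neutral and stimulator controls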;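 also: 0% = DMSO wells given calcium and 100% = 1 mM EGTA wells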
NadD conf – confirmation of Staphylococcus aureus NadD inhibitors; purified S. aureus NadD, colorimetric enzyme assay; 13% of 2,000 active; shares compounds with NadD block; AID 624309; inhibition, % at 20 µM; in the data active = inhibition mostly above about 42%, no sharp cut-off; inactive = mostly below about 42%
An asterisk follows results filed as active; . = no result given; ! = a repeat was not active.

SMILES | NadD block | H9c2 TAG inh | aDG glyco up | MPTP block | NadD conf
Nc1nc(=S)[nH]c2c1C1(CCCCC1)Cc1ccccc1-2 | 35* | . | 0 | 0 | 17
CCOc1ccc(CCN2C(=S)N([C@@H](Cc3ccccc3)CN3CCCC3CN3C(=S)NC[C@@H]3Cc3ccccc3)C[C@@H]2Cc2ccc(O)cc2)cc1 (some centres not stated) | 50* | . | 0 | 2 | 8
COc1ccccc1C(=O)N/C(=C/c1ccc(Br)cc1)C(=O)N1CCOCC1 | -3 | 13 | 0 | -1 | .
CS(=O)(=O)c1sc2nc(-c3cccs3)cc(-c3ccccc3)c2c1N | 74* | -13 | 0 | 0 | 14
COC(=O)c1ccc2c(c1)N(Cc1nc(-c3ccc(Cl)cc3)oc1C)C(=O)C1CCCN21 (configuration not stated) | 45* | -1 | 0 | 4 | 19
COc1ccc(CNC(=O)CN2C(=O)COc3ccc(S(=O)(=O)N4CCC(C)CC4)cc32)cc1 | -2 | . | 0 | -1 | .
COC(=O)c1ccccc1Oc1cc(C(F)(F)F)nc(-c2ccccn2)n1 | -7 | -3 | 0 | 1 | .
COCCN(Cc1nc(-c2ccc(-c3ccccc3)cc2)oc1C)C(C)C | -3 | -14 | 0 | 1 | .
Cc1cc2nc(/N=C(\N)NC(=O)N3c4ccccc4Sc4ccccc43)nc(C)c2cc1C | 27*! | 41 | 0 | 2 | 8
CC(Sc1nnc(Cc2ccccc2)o1)C(=O)Nc1ccccc1[N+](=O)[O-] (configuration not stated) | 3 | 0 | 0 | -2 | .
CC[C@]12c3[nH]c4cc(-c5ccco5)ccc4c3CCN1C(=O)[C@@H](CC(=O)NCC13CC4CC(CC(C4)C1)C3)C[C@@H]2C(=O)N1CCN(C(=O)c2ccco2)CC1 | 40* | 16 | 0 | 1 | 20
CN(CC(=O)Nc1ccc(F)c(F)c1F)C(=O)CCN1C(=O)C2CC=CCC2C1=O (configuration not stated) | -5 | 5 | 0 | 1 | .
CN(Cc1ccccc1)C(=O)Cn1c(=O)c2cccn2c2cccnc21 | 2 | . | 0 | -1 | .
COc1ccccc1NC(=O)C(=O)NNC(=O)COc1ccc2ccccc2c1 | 34* | . | 0 | 2 | 33
COc1cccc(NC(=S)NC(C)c2ccc(OC)c(OC)c2)c1 (configuration not stated) | 2 | 1 | 0 | 1 | .
O=C(Nc1ccccc1)C1C2CCC3C(CCC21)C3(Cl)Cl (configuration not stated) | 2 | -6 | 0 | 1 | .
COc1ccccc1NC(=O)C(C)OC(=O)CCSc1ccc(F)cc1 (configuration not stated) | -10 | 8 | 0 | 1 | .
CCN(CC)CCC(O)(c1ccc2c(c1)OCO2)c1cc(OC)c(OC)c(OC)c1 (configuration not stated) | 0 | 5 | 0 | -2 | .
CCc1cccc2c1NC(=O)C21N2CCCC2C(C(=O)c2ccc3ccccc3c2)C12C(=O)Nc1ccccc12 (configuration not stated) | 39* | . | 0 | 6 | 52*
COc1ccc(/C=N/Nc2nc(-c3cccc(S(=O)(=O)N4CCCC4)c3)cs2)c(OC)c1 | 37* | . | 1 | 1 | 21
CCN(CC)S(=O)(=O)c1cc(NC(=O)COC(=O)c2ccc(NC(=O)CC#N)cc2)ccc1C | 33* | -13 | 0 | 6 | 14
Cc1nc(Nc2ccc(Cl)c(Cl)c2)sc1C(/C=C/c1ccc2c(c1)OCO2)=NNc1ccc([N+](=O)[O-])cc1[N+](=O)[O-] | 48* | 42 | -1 | 2 | 0
COc1ccc2cc(-c3cc(C(=O)OCC(=O)Nc4c(C)n(C)n(-c5ccccc5)c4=O)c4ccccc4n3)ccc2c1 | 40* | . | 0 | 2 | 12
CCN(CC)c1nc2c3c(nc4c(c3c1C#N)CC(=O)N4c1ccc(Cl)cc1)NC(C)=N2 | 45* | . | 0 | 1 | 27
Cc1cccn2c(=O)c3cc(S(=O)(=O)c4ccc(Br)cc4)c(=N)n(C4CCCCC4)c3nc12 | 27* | . | 0 | 0 | 22
SMILES | NadD block | H9c2 TAG inh | aDG glyco up | MPTP block | NadD conf
Cc1ccc(S(=O)(=O)N2CCOCC2)cc1NC(=O)CN1C(=O)NC(C)(c2ccc(Cl)cc2Cl)C1=O (configuration not stated) | -8 | 5 | 0 | 0 | .
COc1cc(NC(=O)CSc2nnc(-c3cc(C)on3)o2)cc(OC)c1 | -2 | . | 0 | -1 | .
Cc1cc([N+](=O)[O-])c2[nH]c(C(=O)N/N=C/c3ccccc3C(=O)O)c(-c3ccccc3)c2c1 | 34* | . | 0 | 2 | 6
Cc1ccc2c(C)nc(/N=C(\N)NC(=O)N3c4ccccc4Sc4ccccc43)nc2c1 | 26 | 19 | 0 | 2 | .
CCC1SC(=Nc2cccc(C)c2)NC1=O (configuration not stated) | 5 | . | 0 | 0 | .
CCN(CC)S(=O)(=O)c1ccc(C(=O)Nc2nnc(NC(=S)Nc3ccccc3)s2)cc1 | 47* | 36 | 0 | 8 | 22
CC(C)c1ncc(CO)n1Cc1c(Cl)cccc1Cl | -2 | 0 | 0 | 0 | .
O=C(/C=C/c1ccc(O)c([N+](=O)[O-])c1)c1ccc2ccccc2c1 | 15 | . | 0 | 21 | .
Cc1c(C(=O)NNC(=O)c2ccccc2O)oc2ccc(Br)cc12 | 30* | 0 | 0 | 0 | 56*
N#CC1=C(N)OC2=C(C(=O)CC(c3ccccc3)C2)C1c1ccoc1 (configuration not stated) | 1 | . | 0 | 0 | .
CN(c1ccccc1)S(=O)(=O)c1ccc(Cl)c(C(=O)Nc2ccc(-c3nc4ccccc4[nH]3)cc2)c1 | 33* | . | 0 | -1 | 40
Cc1sc2nc(SCc3nc4ccccc4[nH]3)n(Cc3ccco3)c(=O)c2c1C | 35* | . | 1 | 14 | 38
CN(C)CCCN(Cc1ccccc1)C(=S)Nc1cccc(C(F)(F)F)c1 | -2 | . | 1 | -2 | .
CC(C)(C)c1ccc(OCC(=O)Nc2ccc3c4c(cccc24)C(=O)NC3=O)cc1 | 34* | 7 | 0 | -3 | 2
CCOc1ccc(NC(=O)CSc2ncc(-c3ccc(F)cc3)n2Cc2ccco2)cc1 | 1 | -8 | 0 | 8 | .
Cc1ccc(S(=O)(=O)N2CCN(c3ncnc4scc(-c5ccc(F)cc5)c34)CC2)cc1 | 37* | 10 | 0 | 1 | 14
COc1ccc(Nc2c(-c3cccc(OC)c3)nc3nc(C)cc(C)n23)cc1 | 6 | . | 0 | 0 | .
O=C(/C=C/Nc1ccc(S(=O)(=O)Nc2ncccn2)cc1)c1ccc(Cl)c(Cl)c1 | 40* | . | 0 | 8 | 3

Assay outcomes deposited in PubChem BioAssay by Sanford-Burnham Center for Chemical Genomics.
